# Results published in PubChem BioAssay AID1347423 (Functional Genomics Laboratory (NCATS/FGL), 2020).
# The whole screen tested about 52,000 sequences, of which about 210 (0.4%) were called active.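 The calls were made as follows: active = gene whose silencing raises cell survival under the drug, median off-target-corrected z-score across its silencing RNAs 2 or more; inactive = the rest.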 Only a selection was taken, and actives are over-represented in it overall.
# Assay: Resistance to Poly (ADP-Ribose) Polymerase inhibitor: Gene Identification via Genome-wide siRNA Screen
# Conditions: mouse BRCA2 R2336H ES cells, olaparib, CellTiter-Glo viability; active compounds read high
# Method in brief: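 Mouse BRCA2 R2336H ES cells were reverse-transfected with siRNA (20 nM final), treated at 48 h with 500 nM olaparib, and read by CellTiter-Glo after 72 h. Scores: MAD-based z per siRNA, median per gene, seed off-target correction.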
row,Sequence,z-score
1,GAAUCUAAAGAUGAACACCTT against 0610009B22Rik,-0.48 (inactive)
2,CGCCCAGUGCAAUUUUUUCTT against Gm592,-0.745 (inactive)
3,GGAAUUUUCUAUAGUCCGGTT against Flrt2,0.268 (inactive)
4,CGAUGACAUCAGGAUUGUUTT against Gpr128,1.23 (active)
5,GGAUCACAGCGAUUAUUGATT against D630028G08Rik,-0.512 (inactive)
6,GGGCUAUUAAAUGAUUUCATT against Pax1,-0.101 (inactive)
7,CCAUCUAUGAUCCCAGAGCTT against Fbxw9,0.241 (inactive)
8,GGUCCCAUUCAGUGUGUGUTT against Cdk10,-0.19 (inactive)
9,GCACUGGAAUCAAACCAUCTT against Ppp2r5b,2.45 (active)
10,GGGAUCCGAAUUCUGACCATT against 2010305C02Rik,1.23 (inactive)
11,CCCUGAACGAAUAAUCGGCTT against Cbx3,-0.637 (inactive)
12,CGUUUUCCACAAAGCAAAATT against Olfr1465,0.0226 (inactive)
13,GGUCAUCUAUCGUGUGCUGTT against Lamb2,1.09 (inactive)
14,GGCAAAUGGUCUUUAUGCATT against Zfp606,-0.699 (inactive)
15,GCUGUCUGAUUCUGAGGUGTT against Slc6a1,-0.947 (inactive)
16,CCUGGAAAGACUCUCGGAGTT against Cln2,-0.492 (inactive)
17,GCCCGACAGGAGAUAUUUATT against B230340J04Rik,-1.19 (inactive)
18,GGAGACGUGUCUGAAAGACTT against Glp2r,-0.752 (inactive)
19,GGUUGAAUAUUGAAUGGAATT against 9130422G05Rik,0.44 (inactive)
20,GGGAUUUAACAACAUGUAATT against Slc20a1,2.29 (active)
21,GCCAGGAUAUGGAUAUGCATT against 1520401A03Rik,1.47 (inactive)
22,GGAGAAACUUCAACUCUUATT against Resp18,0.73 (inactive)
23,GGAGAGAACUGGAAGAGAGTT against 0610040D20Rik,-2.18 (inactive)
24,CCGAAAGAACACAAUCUAUTT against Ifi16,-0.1 (inactive)
25,GGUGAUGUCUCGGUACCCATT against Mvk,-0.664 (inactive)
26,GCUGAUGAAGGUGAUACGUTT against Pnma2,0.0302 (inactive)

row,Sequence,z-score
1,GCUUUUGAUAUUCCACGUUTT against Pole2,-0.0546 (inactive)
2,CCGUAAUUGAUUCUUUACUTT against Kif3a,2.25 (active)
3,GGGAGCUCUAAAAAAAGUGTT against Olfr390,0.0742 (inactive)
4,GGCUGCCUCGAAAUUACAATT against Lamb3,-1.79 (inactive)
5,GGAGAUAAAAGUUUCAUCUTT against Jmjd2b,0.46 (inactive)
6,GGCCGACAAGCGAUCAAAATT against AU040829,-0.237 (inactive)
7,GGUCAAUUAUGAAGAGUUUTT against Calm3,1.59 (inactive)
8,CCUCAGAUUUCAACCAUAGTT against 2700087I09Rik,1.64 (inactive)
9,GCCAGAAUGGACUUGAGAATT against V1re6,-0.0714 (inactive)
10,GGUGUGACACCUAAGAUGATT against AW212607,1.39 (inactive)
11,GGUGGCACUCUUUCAGAUCTT against 6030446I19Rik,0.179 (inactive)
12,GGAAAUCUUACAGACUGAGTT against Grid2,2.5 (active)
13,GCAUACAUAGCACUACAUATT against Olfr536,-0.0396 (inactive)
14,GGACGGACAUUUAUGACCCTT against Cpsf3,-0.072 (inactive)
15,UCUCCUUCCUAACUUCAACTT against E030010A14,0.4 (inactive)
16,GGAGAAGAUCGGAUGGCGATT against Itgb5,-0.391 (inactive)
17,GGAGUCAAGUCCACAUACATT against Usp47,-0.927 (active)
18,GGGAAUUGCUCACCUCCAUTT against Klre1,-0.871 (inactive)
19,GGAGGAAAGAAUGUGUAAATT against Birc3,-0.544 (inactive)
20,CCAAACUUACAAAUAUGCGTT against Sgpp1,3.3 (active)
21,GGACUUAGACAUCCACCUCTT against 1700034O15Rik,-0.799 (inactive)
22,GGCAUCCGUGUGUCUCUAGTT against 5730457F11Rik,-2.13 (active)
23,GCUGAGGGUUGAUUAGUGGTT against H2-Bl,-1.2 (inactive)
24,CCUUUUUCUGGAUUGGAAUTT against Klrd1,1.78 (active)
25,GGCUCAACUGUGUUAAACATT against Tnfrsf4,0.801 (inactive)
26,GGCCAACUGAUUAAGAAACTT against Chrnb1,2.28 (active)

row,Sequence,z-score
1,GGGCGACACAAGGUUUUUGTT against Kif3a,1.13 (active)
2,CCCAAUAAAACUUCCGGGATT against BC021608,0.531 (inactive)
3,GCCGGUUUCAGUUAAAGAGTT against Pccb,2.26 (inactive)
4,GGAAUUUGAUUCUCUGCCUTT against 6820429M01,0.0636 (inactive)
5,GGAUAUUCUUCCAGUCUUUTT against MGC118154,-1.48 (inactive)
6,GGAUGUUCAUCUAUUUCUUTT against Mja1l,-0.191 (inactive)
7,GGGUUCAAGAGAUGAUAUUTT against Usp11,2.47 (active)
8,GGAGAACGAAAGGAUGAAATT against Rpusd4,-1.09 (inactive)
9,GCCAUAUACAGGUUCAAAGTT against Msh6,0.613 (inactive)
10,GGCAGCGCAAUGGAUUAGUTT against Chrng,1.99 (active)
11,GCACCAUGUCAGGAAGUGUTT against B230315M08Rik,3.45 (active)
12,GCCAUUAAUAAUCAGUACUTT against Sh2bpsm1,0.686 (inactive)
13,GGAAAGCUACUGUCAGAGUTT against Olfr473,0.453 (inactive)
14,GCGUAUCCCAGAUAUCCGATT against BC064033,0.0741 (inactive)
15,GUUUUCUUGAGACAGUUAATT against 1810008A14Rik,-0.106 (inactive)
16,CCACAAAGAAUGCAUUACUTT against BC022146,-1.42 (inactive)
17,GGUGUCUUAAAGCUGAAAUTT against E2f5,2.8 (inactive)
18,GGACCUGUUUGAAGAAAAGTT against Gnai2,-0.66 (inactive)
19,CCUGAGAACAUUUUAAUCATT against Tas2r116,-0.685 (inactive)
20,GGACAAGCUCCAAAACAACTT against Sfrs4,-1.45 (inactive)
21,GCAGUCUGGUUCUCUCAAATT against Cryl1,2.21 (inactive)
22,CCUUCGAACUCGAAAAAUUTT against Olfr722,0.346 (inactive)
23,GGUCUCCCUUCAGUAUGAGTT against Ela3b,2.47 (active)
24,GCACGAAGAACCACACAAGTT against 5830484A20Rik,-0.63 (inactive)
25,GCUCUCAUUAGCAUUAUCGTT against Gria1,-0.366 (active)
26,GGUGAUCAAUCCUCUAAUATT against Cri2,3.03 (inactive)

row,Sequence,z-score
1,CGAUUUCAGCUUAAAGCACTT against Lmo3,1.44 (inactive)
2,GGAGGUGUUGAACAAGUGCTT against 1700008P20Rik,-1.32 (inactive)
3,GGUGGAGUUUGUGCAGAAGTT against 2310026J01Rik,0.572 (inactive)
4,GGCUGAACUCAAAAAGACGTT against Hand1,2.07 (inactive)
5,GCUGUCCACUGCUUAAAUCTT against Isyna1,0.392 (inactive)
6,GGUUCUGAAGAUGGAGGUUTT against Ttbk1,-1.25 (inactive)
7,UCAAACUAGGUGCUGUUGUTT against Olfr584,-1.11 (active)
8,GGAAAACAGCUUUGAUUGGTT against E130009J12Rik,1.42 (inactive)
9,GGACCUAUUUCUCUGCUCCTT against E330026B02Rik,-0.251 (inactive)
10,CCAGAGUAAGAGUAAAAGCTT against Mamdc2,1.32 (inactive)
11,GAUCUUAUAUGUUGGUGGUTT against V1rc2,-0.413 (inactive)
12,CCGCACAGACCAUAGUAGATT against 1700121L12Rik,0.0169 (inactive)
13,GGAAACAACGGAUCCAAAATT against Plcb3,2.47 (active)
14,GGGCCUAUAUAACAUCUUGTT against Usp11,0.581 (active)
15,GCUUGUCUCACACAGCUCUTT against Olfr401,-0.379 (inactive)
16,GGAGAAGAAGCAGAGAGAATT against C530028I08Rik,-0.263 (inactive)
17,GCCUCAAAACUUCUUGUUCTT against Mxd3,0.892 (inactive)
18,GGAACACCGAACAUAAAUATT against Gm610,-0.526 (inactive)
19,GGGAGAAGAAAUGGUUUAATT against B230315M08Rik,1.54 (active)
20,GGCUUUUUCCUCUACCCACTT against Trhde,0.762 (inactive)
21,CGGACAGAUACAAUAGCUATT against BC057627,3.74 (active)
22,GGAGCUCAACAAGUUGCUUTT against Hist1h2aa,-0.0931 (inactive)
23,GGGUGUACAUUGAAAUUAATT against Epha4,1.05 (inactive)
24,CGUGGGAUUUAAUGAUCAATT against Nid2,0.787 (inactive)
25,GGUCAAAAGAAACAGGUGUTT against 2310047I15Rik,0.438 (inactive)
26,GGCCCACCUAUUUCAUCUCTT against Actl7b,0.808 (inactive)
